In PubChem BioAssay AID588856 (National Center for Advancing Translational Sciences (NCATS), 2011):
In all, about 410,000 compounds went through this assay and about 3,100 (0.76%) were called active. A call without a number means that no potency is given here. This is one part of a sample in which actives are shown more often than they occur. Calls come from the whole dose curve; as a rule, active = well fitted cell-killing curve with a large enough effect; inactive = no such curve, though single readings can be large or run the other way.

Test: qHTS for Inhibitors of TGF-b: Cytotox Counterscreen
Conditions: HepG2 CAGA-GFP viability, ATP luminescence, 18 h; series mostly up to 46.1 µM
Text: TGF-b is a main component in the TGF-b signaling pathway which plays diverse roles in cellular and development pathways. TGF-b is mediated by transcription factors called "Smads". Although the Smad-dependent pathway is the primary canonical TGF-b signaling mode, TGF-b1 can also activate alternative signaling pathways, including those involving MAPK (ERK, JNK and p38). This interaction may mediate or enhance Smad-dependent responses, or can exert Smad-independent effects. The complexity of this signaling cascade allows the TGF-b superfamily to perform unique, overlapping or redundant functions. We believe that targeting the TGF-beta pathway at the Smad-transcription factor level may eliminate the consequences of disrupting the entire pathway and offer specificity without affecting other signaling pathways. Smad3 is the primary transducer of TGF-b's signals and Smad3 regulates many functions attributed to TGF-b signaling. We hypothesize that Smad3 inhibitors will selectively eliminate Smad3-specific TGF-beta signals without undesired off-target effects. We aim to identify Smad3-small molecule antagonists using a quantitative high throughput screening (qHTS) approach.
A high-throughput assay was developed to screen the NIH Molecular Libraries Small Molecule Repository (MLSMR). This is a cell based assay, where TGF-b is tagged with GFP. This is a counterscreen that evaluates the cytotoxicity of the compounds that were screened in the primary cell-based screen (AID 588855).
MH087449NIH Chemical Genomics Center [NCGC]
NIH Molecular Libraries Probe Centers Network [MLPCN]
Assay Submitter (PI): Sushil Rane, National Institute of […]
Suspensions of trypsinized HEPG2 CAGA-GFP cells were dispensed into white, tissue culture-treated, solid 1536-well plates at 5uL/well (1000 cells/well final concentration) in DMEM medium supplemented with 1% FBS. Plates were incubated at 37 degrees C for 2 hours, after which 23 nL of compounds or DMSO were delivered to each well using a pin tool. One uL of recombinant TGF-beta in DMEM (1% FBS) was then dispensed (500 pg/mL final concentration), and plates were incubated at 37 degrees C for 18 hours. Two uL of CellTiter Glo (Promega), a luminescence-based viability reagent, was dispensed, followed by a 10 minute room temperature incubation. The plates were then measured on a PerkinElmer ViewLux plate reader for luminescence (clear filter) using a 5 second exposure. The %Activity was determined from the corrected luminescence values. Wells containing media only (no cells) were used to normalize %Activity of identified toxic compounds; media-only wells corresponded to 100%Activity (complete cell-killing), while DMSO-dosed cell controls were used to normalize 0%Activity (no toxicity).
Concentration-response curves were fitted to the signals arising from the resulting luminescence. The concentration-effect curves were then classified based on curve quality (r2), response magnitude and degree of measured activity, and compounds were subsequently categorized based on their curve class.
Potency is the fitted concentration of half-maximal effect.

Structure (SMILES) | Potency
CCCCCCn1nnc2sc(-c3ccccc3)cc2c1=O | inactive
O=C(CSc1nnc(CN2CCCC2)n1-c1ccc(F)cc1)c1ccc2c(c1)OCO2 | inactive
CCN(CC)c1ccc(NC(=O)CN2CCN(CC(=O)Nc3ccc(Cl)cc3)CC2)cc1 | inactive
CC1=C/C(=N\OS(=O)(=O)c2ccccc2)C=CC1=O | 12.6 µM (active)
ClC/C=C/C[n+]1ccccc1Cl | inactive
COCCCNC(=O)c1c(NC(=O)c2cc(=O)c3cc(C)c(C)cc3o2)sc2c1CCCC2 | inactive
CCc1nc2ccc(C(=O)N(C)CCN(C)C)cn2c1N(CC)CCOC | inactive
Cc1nc2c(OCc3ccc(Cl)cc3Cl)cccn2c1N(C)CC1CC1 | 11.2 µM (active)
CCOc1ccccc1C(=O)NC1(C(F)(F)F)NC(=O)N(CCc2ccc(OC)c(OC)c2)C1=O (stereo not drawn) | inactive
COc1ccc(-n2c(=O)c3c(c4cc(OC)ccc4n3C)n(Cc3cccc(C)c3)c2=O)cc1 | inactive
Cc1csc(NCC(=O)c2c[nH]c3ccccc23)n1 | inactive
Cc1ccccc1CN1CCC(C(=O)Nc2ccc(Oc3cccnc3)cc2)CC1 | inactive
Cc1cc(OC(C)C(=O)Nc2sc3c(c2C(N)=O)CCCC3)ccc1Cl (stereo not drawn) | inactive
CCOc1ccc(OCC)c(NC(=O)CN(c2ccc(C)cc2)S(=O)(=O)c2c(C)n[nH]c2C)c1 | 12.6 µM (active)
COC(=O)c1cc(NC(=O)c2cnc(SC)nc2-c2ccccc2)cc(C(=O)OC)c1 | inactive
COc1cccc(CNc2nccn(-c3ccc(OC)c(OC)c3)c2=O)c1 | inactive
COc1ccc(CNC(=O)C2=Cc3cccc(OC)c3OC2)cc1OC | inactive
CCc1ccc(-c2nn(-c3ccccc3)cc2CSC(=N)N)cc1 | 17.8 µM (active)
COc1ccc(N(CC(=O)Nc2cc(OC)cc(OC)c2)S(=O)(=O)c2c(C)n[nH]c2C)cc1 | inactive
CCN(CC)S(=O)(=O)c1ccc(NC(=O)c2cccnc2Cl)c(NC(=O)c2cccnc2Cl)c1 | 12.6 µM (active)
Cc1ccc(N2CC(NC(=O)Cc3cccs3)CC2=O)cc1 (stereo not drawn) | inactive

Structure (SMILES) | Potency
CCCOc1ccc(C2c3c(-c4ccccc4O)n[nH]c3C(=O)N2Cc2cccnc2)cc1 (stereo not drawn) | inactive
CC(C)(C)OC(=O)C[C@@H]1C/C=C\C[C@@H](CC(=O)N[C@H](CO)Cc2ccccc2)C(=O)NC[C@@H](c2ccccc2)OC1=O | inactive
CC(NC(=O)CCc1cn(Cc2ccccc2Cl)c2ccccc12)c1ccccc1 (stereo not drawn) | inactive
CC1(C)CC(=O)c2cc(C(=O)NCc3ccccc3)c(=O)[nH]c2C1 | inactive
COc1ccccc1N1CCN(c2ccc(=O)n(CC(=O)NCc3ccc(OC(C)C)cc3)n2)CC1 | inactive
Cc1cccc2c1N(CCOc1ccccc1)C(=O)C2=O | inactive
Fc1ccc(-c2csc(-c3ccc(C4SCCS4)cc3)n2)cc1F | inactive
O=C(CCl)Nc1cccc(CP(=O)(c2ccccc2)c2ccccc2)c1 | 15.8 µM (active)
CNCCCOc1cc2nc(N3CCCN(C)CC3)nc(NC3CCN(C)CC3)c2cc1OC | inactive
COc1ccc(-c2nc(S(=O)(=O)c3ccccc3)c(N3CCCCC3)o2)cc1 | inactive
COc1cc(OC)c2c(c1C(CCN1CCCCC1)c1ccc(N(C)C)cc1)OC(=O)CC2c1ccc(N(C)C)cc1 (stereo not drawn) | inactive
COC(=O)c1cc(C)sc1NC(=O)CC1Nc2ccccc2NC1=O (stereo not drawn) | inactive
Fc1ccc(-c2nc(Nc3cccc(Cl)c3)nc3c2COc2ccccc2-3)cc1 | inactive
N#Cc1ccc[n+](CC(=O)c2ccc(F)cc2)c1 | inactive
CCNC(=O)c1cnn(-c2ccccc2)c1-c1ccccc1 | inactive
Cc1ccc(Cl)cc1N1CCN(C(=O)C2CCC(CNS(=O)(=O)c3cccs3)CC2)CC1 (stereo not drawn) | inactive
CCCCOc1ccc(Cn2c(=O)oc3ccc(C)cc32)cc1OC | inactive
COc1ccc(OC)c(CNC(=O)c2c3c(nc4ccccc24)C(=O)N(C2CCCCC2)C3)c1 | inactive
O=C(Nc1ccc2c(c1)OCCO2)C(C1CC1)N1CCC(Cc2ccccc2)CC1 (stereo not drawn) | 15.8 µM (active)
CCN(C(=O)Cn1c(=O)nc(-c2ccccc2)c2cc(Cl)ccc21)c1cccc(C)c1 | inactive
O=C(O)c1ccc(Nc2nc(-c3ccccc3)c3cc(Br)ccc3n2)cc1 | inactive

Structure (SMILES) | Potency
COc1ccc(N2CCN(CCNC(=O)c3nnc(Cc4c(F)cccc4Cl)o3)CC2)cc1 | inactive
Cc1ccc(S(=O)(=O)N(CCCN(C)C)Cc2ccc3c(c2)OCO3)cc1 | inactive
COc1ccc2c(c1)c(=O)c(C(=O)c1ccccc1)cn2CC(=O)Nc1ccc2c(c1)OCCO2 | inactive
CCOc1ccc(OCC)c(NS(=O)(=O)c2ccc3[nH]c(=O)ccc3c2)c1 | inactive
CCN1/C(=C\c2ccc3ccccc3[n+]2CC)Sc2cc(C)ccc21 | 11.2 µM (active)
COc1cccc2sc(N(CCCN(C)C)C(=O)CCS(=O)(=O)c3ccccc3)nc12 | 3.55 µM (active)
COc1ccc(CNC(=O)c2ccc3c(O)c(S(=O)(=O)c4ccccc4)c(=O)[nH]c3c2)cc1 | inactive
CCOc1ccc(NC(=O)c2cc(S(=O)(=O)N3CCCC3)c[nH]2)cc1 | inactive
c1ccc(C[C@H]2CNCCN2CCC23CC4CC(CC(C4)C2)C3)cc1 | inactive
CCOc1ccc(Nc2nc3c(S(=O)(=O)c4cccc(Cl)c4)nnn3c3ccsc23)cc1 | inactive
Cc1cccc(Nc2nc(C)nc(N)c2S(=O)(=O)c2ccccc2)c1 | inactive
CCc1ccc(NC(=O)CN2C(=O)C(c3ccccc3)=NC23CCCCCC3)cc1 | inactive
O=C(Nc1nc2ccc(F)cc2s1)c1nc(SCc2ccccc2F)ncc1Cl | inactive
CCCCOc1ccc(CN2C(=O)C(=O)c3cc(Br)cc(C)c32)cc1OC | 15.8 µM (active)
CC(C)(C)n1ncc2c(=O)n(Cc3ccc(C(=O)c4ccccc4)cc3)cnc21 | inactive
Cc1nnc(NC(=O)CSc2nccn2-c2cccc(C)c2C)s1 | inactive
Cn1cc(C(=O)c2ccc(Cl)cc2Cl)cc1C(=O)NN | inactive
CCOc1cc(C2c3c(-c4ccc(Br)cc4)n[nH]c3C(=O)N2c2ccc(Cl)cc2)ccc1O (stereo not drawn) | 10 µM (active)
COc1ccc(-c2ccc(OC)c(C3C4C=CCC(C)C4C(=O)N3Cc3ccccc3)c2)cc1C (stereo not drawn) | inactive
CC(C)(C)c1ccc(C(=O)C[n+]2cccc3cc(Cl)ccc32)cc1 | inactive
COc1ccc(C(=O)COC(=O)C(O)c2ccccc2)c(OC)c1 (stereo not drawn) | inactive
